# Test results reported in PubChem BioAssay (Tox21).
# Records with an inconclusive call do not appear. The source made the active and inactive calls. Calls come from the whole dose curve; as a rule, active = well fitted activation curve with a large enough effect in the signal ratio in the repeat runs, with a control signal flat (not every such curve was filed as active); inconclusive = weak or mixed curves; inactive = flat fitted curve, though single readings scatter; the % refers to the signal ratio.
# Assay: qHTS assay for small molecule activators of the heat shock response signaling pathway (AID 743210)
# Settings: HeLa HSE-bla reporter, beta-lactamase ratio, 5 h; series mostly up to 62.6 µM; activation: at the top concentration
# Excerpt: U.S. Tox21 Program National Center for Advancing Translational Sciences [NCATS] NIH Chemical Genomics Center [NCGC] U.S. Environmental Protection Agency [EPA] National Institutes of Environmental Health Sciences [NIEHS] National Toxicology Program [NTP] U.S. Food and Drug Administration [FDA] Tox21 Assay Overview: Various chemicals, environmental and physiological stress conditions may lead to the activation of heat shock response/ unfolded protein response (HSR/UPR). There are three heat shock transcription factors (HSFs) (HSF-1, -2, and -4) mediating transcriptional regulation of the human HSR. To identify the compounds that activate HSR signaling, HSE-bla HeLa cell line (Invitrogen, Carlsbad, CA, USA) containing a beta-lactamase reporter gene under the control of the heat shock response elements was used to screen the Tox21 10K compound library.
# Tox21 Assay Protocol Summary: The CellSensor HSE-bla HeLa cells (Invitrogen, Carlsbad, CA, USA) were dispensed at 1500 cells/6uL/well into 1536-well black wall/clear bottom plates using a Multidrop combi (Thermo Fisher Scientific, Waltham, MA) dispenser. After the assay plates were incubated at 37 C and 5% CO2 overnight, 23 nL of compounds dissolved in DMSO, positive controls or DMSO only was transferred to the assay plate by a Pintool station (Kalypsys, San Diego, CA). The plates were incubated at 37 C for 5 h. After 1 uL of LiveBLAzerTM B/G FRET substrate was added using a Flying Reagent Dispenser (Beckman Coulter, Indianapolis, IN, USA), the plates were incubated at room temperature for 2.5 h, and fluorescence intensity was measured by an Envision plate reader (PerkinElmer, Shelton, CT).
# % is set by controls: 0 for no effect and ±100 for the full control effect.
row,SMILES,activation
1,CCCCCCCCCCCCOC(C)=O,-0.997% (inactive)
2,CC(=O)N(CC(O)CO)c1c(I)c(C(=O)NCC(O)CO)c(I)c(C(=O)NCC(O)CO)c1I (stereo not given),0.966% (inactive)
3,CCCCCCCCCCCCC1CO1 (stereo not given),-0.273% (inactive)
4,Cc1nc2ccccc2c(=O)o1,-1.22% [at 81.1 µM] (inactive)
5,CCCCCCCCC(=O)OCC,-2.8% (inactive)
6,Cc1ccc(S(=O)(=O)NC(=O)NC2CCCCCCC2)cc1,-0.484% (inactive)
7,C=C[C@@H](C)CCC=C(C)C,-1.2% (inactive)
8,NC(=O)NC(=O)Cc1ccccc1,-0.279% (inactive)
9,CCC(=O)c1ccc(O)cc1,0.05% (inactive)
10,Nc1nc(=O)n([C@@H]2O[C@H](CO)[C@@H](O)[C@@H]2F)cc1I,-0.32% (inactive)
11,CCN(CCC#N)c1ccccc1,0.121% (inactive)
12,CCN(CC)C(=O)C1CN2CCc3cc(OC)c(OC)cc3C2CC1OC(C)=O (stereo not given),0.67% (inactive)
13,O=C(CN1CCN(Cc2ccc3c(c2)OCO3)CC1)N1c2ccccc2Sc2ccccc21,0.728% (inactive)
14,CCCCC(CC)COC(=O)c1ccccc1 (stereo not given),0.343% (inactive)
15,CCN(Cc1cccc(S(=O)(=O)O)c1)c1ccccc1,-0.165% (inactive)
16,O=[Si]=O,0.372% (inactive)
17,FC(F)(F)c1ccc(Cl)cc1Cl,-0.0992% (inactive)
18,OCCCCCCCl,0.995% [at 81.1 µM] (inactive)
19,NCCc1ccn[nH]1,0.325% (inactive)
20,CC(C)CCC(=O)CCC(C)C,-0.772% (inactive)

row,SMILES,activation
1,CCOC(=O)CCCCCCCCC(=O)OCC,-1.16% (inactive)
2,C[C@@H]1C[C@H]2[C@@H]3C[C@H](F)C4=CC(=O)C=C[C@]4(C)[C@@]3(F)[C@@H](O)C[C@]2(C)[C@@]1(O)C(=O)CO,-1.35% (inactive)
3,CCC(=O)OCCC(C)CCC=C(C)C (stereo not given),-1.03% (inactive)
4,C[CH2][Ge]([Cl])([CH2]C)[CH2]C,1.98% [at 81.1 µM] (inactive)
5,CC(=O)OC(C)c1ccccc1 (stereo not given),1.2% (inactive)
6,O=C(O)Cc1cccc(-c2cc(CCCCCCc3ccc(O[C@H]4O[C@H](CO)[C@@H](O)[C@H](O)[C@@H]4O)c(-c4cccc(CC(=O)O)c4)c3)ccc2O[C@H]2O[C@H](CO)[C@@H](O)[C@H](O)[C@@H]2O)c1,0.0325% [at 0.55 µM] (inactive)
7,OC(CCN1CCCCC1)(c1ccccc1)c1ccccc1,-0.436% (inactive)
8,CCOC(=O)CCc1ccccc1,-0.913% (inactive)
9,C/C=C(\C)C(=O)OCC/C=C\CC,0.504% (inactive)
10,C=CCOc1c(Br)cc(Br)cc1Br,-1.62% (inactive)
11,Nc1c(NC/C=C\COc2cc(CN3CCCCC3)ccn2)c(=O)c1=O,-0.928% [at 29.1 µM] (inactive)
12,CCC(C)N (stereo not given),-0.57% (inactive)
13,NS(=O)(=O)c1ccc(Cl)c(S(N)(=O)=O)c1,-0.527% (inactive)
14,CCCCOC(=O)C(C)OC(=O)CCC (stereo not given),-0.897% (inactive)
15,COCC(=O)Nc1c(I)c(C(=O)NCC(O)CO)c(I)c(C(=O)N(C)CC(O)CO)c1I (stereo not given),-0.615% (inactive)
16,CC(=O)c1ccc2c(c1)CCCC2,0.0969% (inactive)
17,CC(C)COC(=O)CC(C(=O)OCC(C)C)S(=O)(=O)O (stereo not given),-0.229% (inactive)
18,COC(OC)C(C)c1ccccc1 (stereo not given),-0.296% (inactive)
19,Cc1nc2n(c(=O)c1CCN1CCC(C(=O)c3ccc(F)cc3)CC1)CCS2,0.667% (inactive)
20,COC(/C=C(\C)CCC=C(C)C)OC,-2.29% (inactive)
